Measurements reported in PubChem BioAssay AID1498 (National Center for Advancing Translational Sciences (NCATS), 2009).
Records with an inconclusive call do not appear. Activity calls are given as the source filed them. Calls come from the whole dose curve.

Assay: Confirmation Concentration-Response Assay for Modulators of Lamin A Splicing
Settings: RFP activity: RFP channel at top concentration, at 46.1 µM; ratio activity: GFP/RFP ratio at top concentration, at 46.1 µM
Excerpt: NCGC Assay Overview: Hutchinson-Gilford Progeria Syndrome (HGPS) is a pediatric premature aging disease caused by a spontaneous mutation in the lamin A/C (LMNA) gene. The mutation activates a cryptic splice site in the LMNA pre-mRNA which results in production of a pre-lamin A protein that cannot be processed properly. The mutant protein accumulates in the nucleus and negatively affects numerous cellular functions. Correction of the splicing defect in HGPS patient cells using a targeted oligonucleotide (exo11) leads to reversal of the cellular disease phenotypes. To identify small molecule modulators of aberrant LMNA splicing, a homogenous assay was constructed in HeLa cells that used a GFP containing minigene to report on correction of aberrant splicing in lamin A and a RFP (DsRed2) to report on cell viability, uniformity and nonspecific effects on the assay signal. This assay was adapted to laser-scanning microplate cytometry (Acumen, TTP Labtech) where miniaturization of the assay to a 1,536-well plate format was possible. Select compounds active in the primary screen (AID 1487) were chosen for confirmation based on potency, efficacy, SAR and activity in other assays in PubChem and at NCGC. References: Bowen, W. P.; Wylie, P. G. Application of Laser-Scanning Fluorescence Microplate Cytometry in High Content Screening. Assay Drug Dev Technol 2006;4:209-221. Scaffidi P, Misteli T. Reversal of the cellular phenotype in the premature aging disease Hutchinson-Gilford progeria syndrome. Nat. Med. 2005;11:440-445.
NCGC Assay Protocol Summary: Reagents/Controls: Stable clones expressing DsRed2 and lamin A-EGFP were generated by Cell and Molecular Technologies in S3 HeLa cells. HeLa cells were prepared for the assay when they were 70-90% confluent. The cells were counted and resuspended in Opti-MEM I (no phenol red; Gibco), 2% FBS, 1% penicillin/ streptomycin (Gibco) at concentration of 120 cells/uL concentration. The suspension was passed through a Falcon basket filter with pore size 40um (Beckton Dickson). Control titrations: column […] 1536-well plate contained a sixteen point titration (1:2 dilutions) in duplicate of ancitabine (Sigma: A8598) beginning at 40 uM final concentration. Column 2 contained a sixteen point titration (1:2 dilutions) of cycloheximide beginning at 1.4 mM final concentration. Column 3 contained ancitabine at 40 uM and column 4 contained was the vehicle control (0.5% DMSO final concentration). Assay Steps: 5 uL of HeLa cells were plated in Aurora LoBase black clear bottom (cyclic-olefin polymer) 1536-well plates at a final density of 600 cells/well. Controls and library compounds were added with a 1536-well pin array using the Kalypsys pin-tool. The plates were then incubated for 48 hrs in a cell-culture incubator (37 °C; 5% CO2, 98% humidity). Following incubation the plates were read on the Acumen Explorer using the 488 nm laser. Data was collected on objects between 10 and 100 um in size. Cell objects were defined by a 15 um width x 10 um depth filter. The ratio of the total object intensity in PMT1 (500-530 nm emission; GFP) over PMT3 (575-640 nm emission; RFP) was calculated for analysis. Keywords: NIH Roadmap, MLSCN, MLI, MLSMR, qHTS, NCGC, lamin A, Progeria, RNA splicing.

SMILES | RFP activity [%] | outcome | ratio activity [%]
c1ccc(C2OCCN3CCCCC23)cc1 (stereo unspecified) | -2.54 | inactive | -7.51
CN1C(=O)CCS(=O)(=O)[C@@H]1c1ccc(Cl)cc1 | -19.9 | inactive | -2.66
